Structures can show the parent of a compound that is named as a salt.
Test system: MDA-MB-468
Test: phospho-S6 immunofluorescence (DAPI-normalised), per-plate z-score; higher = higher phospho-S6 signal (less pathway suppression)
Settings: 24 h
Protocol: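 GPCR-targeted compound library (MedChemExpress HY-L006) tested on MDA-MB-468 PTEN-null TNBC cells in 384-well plates at 0.1, 1 or 10 uM, combined with vehicle, GDC0941 450 nM or lapatinib 1 uM, for 24 h. Phospho-S6 (S240/244) immunofluorescence normalised to DAPI and expressed as a per-plate z-score; values are the mean of biological triplicates.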

SMILES | phospho-S6 immunofluorescence (z-score) (co-treatment: GDC0941 450 nM) | phospho-S6 immunofluorescence (z-score) (co-treatment: lapatinib 1 uM) | phospho-S6 immunofluorescence (z-score) (co-treatment: vehicle)
C[C@H]1C[C@H]2[C@@H]3CCC4=CC(=O)C=C[C@]4(C)[C@@]3(F)[C@@H](O)C[C@]2(C)[C@@]1(O)C(=O)CO [Betamethasone] (compound 10 µM) | -1.59 | 1.5 | -0.96
CCCCCNC(=N)N/N=C/c1c[nH]c2ccc(OC)cc12 [Tegaserod (maleate)] (compound 10 µM) | -6 | -12.1 | -10.3
Cc1ccc(N(CC2=NCCN2)c2cccc(O)c2)cc1 [Phentolamine (mesylate)] (compound 10 µM) | -0.17 | 1.1 | -0.58
CCNC(=O)[C@H]1O[C@@H](n2cnc3c(N)nc(NCCc4ccc(CCC(=O)O)cc4)nc32)[C@H](O)[C@@H]1O (compound 10 µM) | 0.05 | 1.28 | -0.14
C[C@@](N)(C(=O)O)c1ccc(C(=O)O)cc1 (compound 10 µM) | 0.93 | 1 | 0.17
Cc1noc(-c2ccc(-c3ccc(CC(=O)O)cc3)cc2)c1NC(=O)O[C@H](C)c1ccccc1 [AM095 (free acid)] (compound 10 µM) | 1.08 | 0.37 | 0.82
NC(=O)c1ccc[n+]([O-])c1 [Nicotinamide N-oxide] (compound 10 µM) | 0.09 | 0.22 | -0.26
COCCCN1CCC(NC(=O)c2cc(Cl)c(N)c3c2OCC3)CC1 [Prucalopride] (compound 10 µM) | 0.54 | 0 | 0.17
C[C@]12C=CC(=O)C=C1CC[C@@H]1[C@@H]2[C@@H](O)C[C@@]2(C)[C@H]1CC[C@]2(O)C(=O)CO [Prednisolone] (compound 10 µM) | 0.01 | 1.18 | 0.05
CC1(C)C(=O)N(CCN2CCC(C(=O)c3ccc(F)cc3)CC2)c2ccccc21 (compound 10 µM) | -0.29 | -0.77 | 0.28
OCCN1CCN(CCCN2c3ccccc3Sc3ccc(Cl)cc32)CC1 [Perphenazine] (compound 10 µM) | -1.28 | -5.07 | 0.82
CCC(=O)O[C@]1(C(=O)CCl)[C@@H](C)C[C@H]2[C@@H]3CCC4=CC(=O)C=C[C@]4(C)[C@@]3(F)[C@@H](O)C[C@@]21C [Clobetasol propionate] (compound 10 µM) | -0.19 | -0.09 | 0.7
COCc1nnc(N2CC(Oc3ccc(F)cc3Cl)C2)n1-c1ccc(OC)nc1 (compound 10 µM) | -0.38 | -0.91 | -0.61
Cc1sc(C)c(C(=O)NC2(c3ccc(C(=O)O)cc3)CC2)c1Cc1ccc(C(F)(F)F)cc1 (compound 10 µM) | -1.42 | -0.58 | 0.73
COc1cccc(CCc2ccccc2OCC(CN(C)C)OC(=O)CCC(=O)O)c1 (centres undefined) [Sarpogrelate (hydrochloride)] (compound 10 µM) | 0.63 | -0.51 | -0.15
CCCCC(C)(O)C/C=C/[C@H]1[C@H](O)CC(=O)[C@@H]1CCCCCCC(=O)OC (mixture of isomers) [Misoprostol] (compound 10 µM) | 0.36 | 0.67 | 1.59
CC(N)(C(=O)O)c1ccc(C(=O)O)cc1 (racemic) (compound 10 µM) | 0.62 | 0 | 0.84
Nc1nc(NCCc2ccc(O)cc2)nc2nc(-c3ccco3)nn12 (compound 10 µM) | -1.88 | 0.67 | 1.01
CCCN(CCc1cccs1)[C@H]1CCc2c(O)cccc2C1 [Rotigotine] (compound 10 µM) | 0.53 | -0.05 | -0.73
NCCCC[C@H](NC(=O)[C@@H]1CCCN1C(=O)[C@@H]1CSSC[C@H](NC(=O)CNC(=O)CNC(=O)CN)C(=O)N[C@@H](Cc2ccc(O)cc2)C(=O)N[C@@H](Cc2ccccc2)C(=O)N[C@@H](CCC(N)=O)C(=O)N[C@@H](CC(N)=O)C(=O)N1)C(=O)NCC(N)=O [Terlipressin] (compound 10 µM) | 0.05 | 0.98 | 0.08
CCC(=O)NCC[C@@H]1CCc2ccc3c(c21)CCO3 [Ramelteon] (compound 10 µM) | -0.04 | -0.4 | 0.21
CN1CCN(C2=Nc3ccccc3Oc3ccc(Cl)cc32)CC1 [Loxapine (succinate)] (compound 10 µM) | 0.7 | 1.22 | -1.15
COc1cc2c(cc1OC)-c1cc3ccc4c(c3c[n+]1CC2)OCO4 [Epiberberine (chloride)] (compound 10 µM) | -0.39 | 0.22 | 1.66
